Source: PubChem BioAssay (National Center for Advancing Translational Sciences (NCATS))
Shown are actives, neighbours in structure and some others; about 12% of the full set was active somewhere.
BAZ2B inh – blocks human BAZ2B. Potency, µM (series often up to 114 µM), for inactives: top-dose activity change, negative = inhibition, most hits filed as inhibitors. 4.4% of 360,000 active. AlphaScreen BAZ2B-H3K14Ac peptide displacement. Q9UIF8; also: potency is read from the fitted curve at half-maximal effect; % is scaled to controls: 0 for no effect and ±100 for the full control effect; nearly all actives have a fitted effect of over 60% in size
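Protein-peptide AlphaScreen: BAZ2B 50 nM, b-H3K14Ac 50 nM, 1x PBS pH 7.4 + 0.01% Tween-20. Preincubation 30 min RT; cpd 30 min RT (top 110 uM); beads 20 min RT, light-protected.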
G9a inh – inhibitors of human histone lysine methyltransferase G9a | G9a H3K9 monomethylation, AlphaScreen, 2 h | Potency, µM (series often up to 102 µM), inactives show at the top dose activity, negative = inhibition, hits mostly inhibitors | 8.8% of 350,000 active | AID 504332; also: potency is read from the fitted curve at half-maximal effect; % is scaled to controls: 0 for no effect and ±100 for the full control effect; nearly all actives have a fitted effect of over 75% in size
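Chemiluminescent proximity detection of H3K9 monomethylation, read after 10 min bead incubation in the dark. Reaction: 20 nM G9a, 500 nM biotin-H3K9 peptide, 20 uM SAM cofactor, 2 h, room temperature, following 15 min enzyme-compound preincubation.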
HP1b binding inh – HP1-beta chromodomain-methylated histone interaction inhibition; P83916; AlphaScreen HP1-beta / biotin-H3K9me3 peptide binding; AID 540317; 0.56% of 390,000 active; Potency, µM (top dose mostly 114 µM), without a hit: top-dose activity change, negative = inhibition, hits mostly inhibitors; also: potency is read from the fitted curve at half-maximal effect; nearly all actives have a fitted effect of over 70% in size
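AlphaScreen: HP1-beta (50 nM) preformed 30 min with biotin-H3(1-18)K9me3 peptide (50 nM) in PBS pH 7.4, 0.01% Tween-20. Compound added for 30 min at RT, then streptavidin donor/nickel chelate acceptor beads (10 ug/mL) for 30 min.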
PI5P4Ka inh – blocks human PI5P4K alpha kinase activity; P48426; max response, %; 1.2% of 330,000 active; AID 652105; PI5P4Kalpha enzyme, ADP-Glo luminescence, 60 min; active compounds read low; active = max response of -50% or lower; inconclusive = between -30% and -50%; inactive = -30% or higher; also: value at the top dose of about 77 µM; % is scaled to controls: 0 for no effect and ±100 for the full control effect
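Reactions run in 0.038 M HEPES pH 7.4, 0.28 mM EGTA, 0.1% CHAPS and 5% DMSO, with PI5P4Kalpha, substrate, compound and 5 microM ATP final, one hour at room temperature. Readout is ADP-Glo luminescence.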
JMJD2A Tudor – blocks the human JMJD2A Tudor domain; Potency, µM (highest dose often 114 µM), for the others: at the top dose activity change, negative = inhibition, hits mostly inhibitors; AlphaScreen JMJD2A-Tudor / H3K4me3 peptide binding; O75164; 4.4% of 390,000 active; also: potency is read from the fitted curve at half-maximal effect; % is scaled to controls: 0 for no effect and ±100 for the full control effect; nearly all actives have a fitted effect of over 50% in size
PLK1 PBD block – blocks phosphopeptide binding to human PLK1 polo-box domain. 2.8% of 360,000 active. Plk1 PBD binding of FITC phosphopeptide, fluorescence polarization. P53350. Potency, µM, without a hit: max response, negative = inhibition, hits mostly inhibitors. AID 720504; also: potency is read from the fitted curve at half-maximal effect; series mostly up to about 57 µM; % is scaled to controls: 0 for no effect and ±100 for the full control effect; nearly all actives have a fitted effect of over 65% in size
Target sequence (P53350 whole entry, looked up, the tested form may be a part): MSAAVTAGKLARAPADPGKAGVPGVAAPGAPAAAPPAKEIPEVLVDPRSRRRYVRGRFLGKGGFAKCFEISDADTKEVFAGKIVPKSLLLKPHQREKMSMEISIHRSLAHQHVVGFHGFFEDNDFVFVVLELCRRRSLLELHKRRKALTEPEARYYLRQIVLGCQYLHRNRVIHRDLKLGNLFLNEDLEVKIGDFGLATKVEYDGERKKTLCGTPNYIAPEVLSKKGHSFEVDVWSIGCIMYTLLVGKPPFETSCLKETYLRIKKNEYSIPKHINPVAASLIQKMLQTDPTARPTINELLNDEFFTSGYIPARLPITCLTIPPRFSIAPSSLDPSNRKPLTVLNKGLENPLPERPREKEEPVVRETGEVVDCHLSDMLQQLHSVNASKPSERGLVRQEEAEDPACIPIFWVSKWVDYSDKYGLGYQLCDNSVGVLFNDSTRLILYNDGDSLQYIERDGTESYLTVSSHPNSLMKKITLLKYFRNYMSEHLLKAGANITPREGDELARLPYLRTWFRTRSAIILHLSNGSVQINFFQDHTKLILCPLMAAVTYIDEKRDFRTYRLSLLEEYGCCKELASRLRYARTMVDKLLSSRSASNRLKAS
Active calls of the source: *; ? = inconclusive; · = not tested or not shown; ! = a repeat was not active; [ ] = remark or other dose. Unless noted, calls follow the shape of the dose curve; as a rule, active = well fitted curve in the direction sought with a large enough effect; inconclusive = small, poorly fitted or top-dose-only effect, or another doubt; inactive = no such curve, though single readings can be large; an effect the other way counts as inactive or inconclusive.

SMILES	BAZ2B inh	G9a inh	HP1b binding inh	PI5P4Ka inh	JMJD2A Tudor	PLK1 PBD block
Cc1ccc(C2(O)CN(c3ccccc3C)C3=[N+]2CCS3)cc1 (configuration not stated)	-9.0%	31.6µM*	33.5%	-11.0	-20.1%	-0.2%
COC(=O)c1ccccc1NC(=O)c1ccc2c(c1)OCCO2	21.1%	12.0%[59 µM]	94.4%	9.4	13.9%	-10.9%
c1ccc(NCc2ccncc2)cc1	-5.3%	17.7%	29.8%	0.1	-6.6%	-3.9%
CCN(CC(=O)Nc1c(F)cccc1F)C(=O)c1nn(C)c(=O)c2ccccc12	9.6%	19.9%[59 µM]	35.6%	1.4	-9.4%	-5.3%
CC(C)C(C)NC(=O)COC(=O)C1CCN(S(=O)(=O)c2ccc3c(c2)OCCO3)CC1 (configuration not stated)	9.0%	50.1µM*	35.9%	4.4	-2.1%	-3.6%
CN(CC1CCOCC1)C(=O)CC1C(=O)NCCN1Cc1ccc(Cl)c(F)c1 (configuration not stated)	-1.9%	50.1µM*	25.3%	2.0	-15.7%	-12.2%
CCCc1cc(=O)[nH]c2nnc(SCC(=O)Nc3ccc(OC)cc3)n12	-2.8%	17.4%[59 µM]	31.8%	·	-8.8%	·
COc1cccc(C2c3c(oc4ccccc4c3=O)C(=O)N2CCCN2CCOCC2)c1 (configuration not stated)	-0.2%	50.1µM*	47.2%	1.0	-9.3%	-10.6%
C=CCOc1c(OC)cc(/C=N/Nc2cccc(C(=O)O)c2)c(Br)c1Br	39.8µM*	10µM*	?	-10.3	56.2µM*	29.9µM*
COc1cccc(OCC(O)CN2CCN(c3ccccn3)CC2)c1 (configuration not stated)	-8.7%	44.7µM*	24.3%	-0.8	-26.9%	-7.2%
Cc1cccc2nc(CSc3ccccc3C(=O)O)cn12	11.0%	-13.7%	39.5%	-1.2	3.5%	8.0%
O=[N+]([O-])c1ccc(NN=Cc2cccc(O)c2)nc1	·	·	-14.6%	-5.3	-24.1%	-6.7%
O=C(/C=C/c1cccc(C(F)(F)F)c1)NNC(=O)c1ccncc1	-3.5%	-1.0%	25.7%	-0.3	-11.6%	-15.1%
COc1ccc(Nc2nc(-c3sc(NC(C)=O)nc3C)cs2)cc1	5.9%	39.8µM*	·	·	·	·
Cc1cccc(-n2cc[nH]c2=S)c1	-0.9%	2.82µM*	11.0%	-10.1	5.62µM*	-19.3%
O=C(NCc1ccco1)/C(=C/c1ccco1)NC(=O)c1ccco1	-0.1%	39.8µM*	12.7%	-0.8	-12.5%	-11.3%
O=C1C2=C(Nc3ccccc3SC2c2c(F)cccc2Cl)c2ccccc21 (configuration not stated)	·	?	?	·	12.6µM*	·
CC1(c2nnnn2Cc2ccccc2)CCC(=O)N1Cc1cccnc1 (configuration not stated)	·	·	·	2.1	·	-10.3%
CN1CCc2cccc3c2C1Cc1ccc(O)c(O)c1-3 (configuration not stated)	?	1.89µM*!	?	-29.2	39.8µM*	3.4%
Cc1csc2nc(COC(=O)c3ccccc3NC(=O)c3ccc(F)cc3)cc(=O)n12	-4.4%	5.7%[59 µM]	18.1%	·	-4.6%	·
CC(=O)N1CCN(C(=O)CCCNC(=O)c2ccc(Cl)cc2)CC1	·	·	46.2%	0.2	-4.5%	-0.3%
Cc1cc(=O)[nH]c2ccc(Cc3ccccc3)cc12	·	·	3.9%	-1.4	-6.3%	-1.7%
CN(C)CCNC(=O)c1cccc(-c2cccc3nncn23)c1	·	·	·	4.7	·	-11.7%
Cc1ccccc1N=Nc1c(O)[nH]c2ccccc12	·	·	-5.1%	-7.2	?	?
O=C(CN1C(=O)NC2(CCCC2)C1=O)Nc1cc(C(F)(F)F)ccc1N1CCCCC1	3.9%	44.7µM*	15.9%	5.8	-14.2%	-2.7%
SMILES	BAZ2B inh	G9a inh	HP1b binding inh	PI5P4Ka inh	JMJD2A Tudor	PLK1 PBD block
CCN(CC)CCC(c1ccc(N(C)C)cc1)c1c(OC)cc(OC)c2c1OC(=O)CC2c1ccc(OC)cc1 (configuration not stated)	·	·	?	·	15.8µM*	·
CCn1c(-c2csc3ccccc23)n[nH]c1=S	-27.6%	2.24µM*	-19.4%	-18.2	12.6µM*	0.0%
CC(=C/c1ccco1)/C=N/NC(=O)c1ccncc1	-22.6%	7.5%[59 µM]	21.3%	2.5	-12.1%	1.3%
CSc1ncccc1C(=O)NNc1cc(Cl)ccc1Cl	-3.4%	44.7µM*	30.6%	7.7	-6.8%	-12.3%
Cc1ccc(CNC(=O)CSc2cc(C)[nH]c(=O)n2)cc1	-14.2%	3.3%[59 µM]	19.9%	·	-25.0%	·
c1cncc(-c2nn3cnnc3s2)c1	-2.4%	13.6%[59 µM]	30.2%	0.7	-3.6%	-6.4%
COc1ccc(Nc2c(-c3ccc(C)cc3)nc3cnccn23)cc1	?	50.1µM*	-12.9%[57 µM]	0.3	44.7µM*	1.2%
CCCCCNC(=O)C(c1ccccc1)n1c(=O)c(-c2cc3ccccc3[nH]2)nc2ccccc21 (configuration not stated)	·	·	·	1.4	·	-5.2%
O=C(Nc1ccc(Cl)c(-c2nc3ccccc3[nH]2)c1)c1ccc2c(c1)OCO2	-13.7%	?	25.3%	4.5	-24.7%	4.3%
Cc1c(Cl)cn2c(=O)cc(CN3CCN(c4ccccc4)CC3)nc2c1Cl	-13.8%	39.8µM*	29.4%	-8.0	-10.5%[11.4 µM]	-13.4%
COc1ccc(OC)c(CC(=O)Nc2ccc3c(c2)CCC3)c1	-6.3%	25.6%	-6.6%	2.8	-21.6%	-12.7%
COc1ccc(C(=O)N/C(=C\c2ccccc2)C(=O)NC(CCSC)C(=O)O)cc1 (configuration not stated)	9.9%	56.2µM*	44.5%	-5.6	-1.6%	-4.3%
COc1ccc(CC(Cc2ccc(OC)c(OC)c2)NC=O)cc1OC	·	·	·	2.1	·	5.1%
COc1cccc(Cn2c(=O)cc(C)c3c(C)nn(-c4ccc(C)cc4)c32)c1	41.5%	47.3%[59 µM]	109.8%	·	49.7%	·
N#CC1=C2N=C(N)c3ccccc3N2C2=C(C(=O)CCC2)C1c1ccc(F)cc1 (configuration not stated)	-34.7%	-35.0%	2.9%	6.1	?	0.1%
CC1CCC(NC(=O)CCS(=O)(=O)c2ccc3c(c2)NC(=O)CO3)CC1 (configuration not stated)	-13.9%	24.2%	21.1%	-5.6	?	16.8µM*
Cc1cc(-c2ccccc2)nc2cc(C(=O)OC(C)C)nn12	12.5%	-6.4%[0.501 µM]	17.0%	-1.0	4.3%	-15.5%
Cc1cc(SCC(=O)c2ccc(Cl)cc2)nc(=O)[nH]1	-26.6%	?	-17.6%	-22.9	?	23.8µM*
